Assays:
[1] = target: 60 kDa heat shock protein, mitochondrial (UniProt P10809); experiment: cross-link between two proteins; cross-linking mass spectrometry
ADP/ATP translocase 3 = ADP/ATP translocase 3 (UniProt P12236); experiment: cross-link between two proteins; co-fractionation; cross-linking mass spectrometry
Sequence of ADP/ATP translocase 3 (P12236 whole entry): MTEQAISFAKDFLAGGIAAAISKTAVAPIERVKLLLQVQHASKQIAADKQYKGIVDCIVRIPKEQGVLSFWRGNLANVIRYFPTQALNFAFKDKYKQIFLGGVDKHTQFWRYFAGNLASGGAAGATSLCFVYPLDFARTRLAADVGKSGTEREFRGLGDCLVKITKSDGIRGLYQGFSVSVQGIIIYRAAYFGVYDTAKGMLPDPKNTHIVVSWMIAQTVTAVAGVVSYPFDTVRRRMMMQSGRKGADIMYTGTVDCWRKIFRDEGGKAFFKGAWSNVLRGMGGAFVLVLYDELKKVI

Putative GTP-binding protein 6, O43824
listed as a hit [1]: yes

ADP/ATP translocase 2, P05141
listed as a hit (ADP/ATP translocase 3): yes
